# A selection: hits, their analogues and other compounds. The true share with any hit is near 7%.
# KAT2A inh: GCN5L2 (KAT2A) acetyltransferase inhibition; 0.21% of 390,000 active; Potency, µM (titrated, usually from 58.9 µM), for inactives: top-dose activity change, negative = inhibition, actives largely listed as inhibitors; GCN5L2 HAT assay, ThioGlo1 CoA-SH fluorescence; note: potency is the fitted concentration of half-maximal effect; % is set by controls: 0 for no effect and ±100 for the full control effect
#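 Free CoA generated was detected with ThioGlo1 (50uM) fluorescence at Ex340nm/Em540nm, read immediately and after 20 min at room temperature. Enzyme, 20 nM in HEPES pH 7.5 buffer, saw compounds 15 min before adding 75uM H3(1-25) peptide and 70uM acetyl-CoA.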
# JMJD2A Tudor: inhibitors of human JMJD2A Tudor domain; O75164; AlphaScreen JMJD2A-Tudor / H3K4me3 peptide binding; Potency, µM (doses to about 114 µM), without a hit: at the highest dose activity change, negative = inhibition, actives largely listed as inhibitors; 4.4% of 390,000 active; AID 504339; note: potency is the fitted concentration of half-maximal effect; % is set by controls: 0 for no effect and ±100 for the full control effect; nearly all actives have a fitted effect of over 50% in size
# Target sequence (O75164 whole entry, looked up, the tested form may be a part): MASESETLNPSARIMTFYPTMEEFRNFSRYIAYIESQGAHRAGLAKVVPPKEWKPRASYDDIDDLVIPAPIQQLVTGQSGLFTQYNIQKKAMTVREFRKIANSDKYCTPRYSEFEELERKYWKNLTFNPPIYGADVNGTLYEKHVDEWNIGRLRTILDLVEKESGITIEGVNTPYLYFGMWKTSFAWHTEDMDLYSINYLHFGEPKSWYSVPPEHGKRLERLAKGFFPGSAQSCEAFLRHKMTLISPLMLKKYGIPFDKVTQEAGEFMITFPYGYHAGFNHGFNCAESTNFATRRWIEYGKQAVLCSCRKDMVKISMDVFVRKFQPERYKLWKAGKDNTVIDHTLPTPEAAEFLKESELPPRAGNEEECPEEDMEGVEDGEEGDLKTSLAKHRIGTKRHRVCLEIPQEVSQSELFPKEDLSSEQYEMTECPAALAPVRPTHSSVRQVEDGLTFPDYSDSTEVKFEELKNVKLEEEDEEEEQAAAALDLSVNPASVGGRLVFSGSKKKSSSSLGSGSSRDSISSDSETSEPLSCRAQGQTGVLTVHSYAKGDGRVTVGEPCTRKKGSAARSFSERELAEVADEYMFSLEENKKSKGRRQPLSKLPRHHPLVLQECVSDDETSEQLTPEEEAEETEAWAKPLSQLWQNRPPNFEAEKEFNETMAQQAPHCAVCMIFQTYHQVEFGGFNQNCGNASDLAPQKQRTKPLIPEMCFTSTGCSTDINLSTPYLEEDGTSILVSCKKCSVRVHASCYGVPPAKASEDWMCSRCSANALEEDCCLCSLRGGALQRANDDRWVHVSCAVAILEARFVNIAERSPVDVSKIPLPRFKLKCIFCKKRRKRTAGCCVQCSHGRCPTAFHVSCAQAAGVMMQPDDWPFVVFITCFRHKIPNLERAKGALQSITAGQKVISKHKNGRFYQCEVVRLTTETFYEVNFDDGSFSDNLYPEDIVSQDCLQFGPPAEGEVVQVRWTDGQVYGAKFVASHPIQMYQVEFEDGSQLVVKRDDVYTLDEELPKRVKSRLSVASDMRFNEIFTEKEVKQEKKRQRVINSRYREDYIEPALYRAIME
# PI5P4K alpha inh: blocks human PI5P4K alpha kinase activity. P48426. PI5P4Kalpha enzyme, ADP-Glo luminescence, 60 min; active compounds read low. max response, %. 1.2% of 330,000 active. AID 652105; active = max response of -50% or lower; inconclusive = between -30% and -50%; inactive = -30% or higher; note: value at the top dose of about 77 µM; % is set by controls: 0 for no effect and ±100 for the full control effect
#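 Enzyme plus substrate dispensed, test compounds pinned in, then ATP (5 microM final) added. After 60 min at RT, ADP-Glo reagent 1 for 45 min and reagent 2 for 30 min preceded luminescence imaging.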
# BAZ2B block: BAZ2B (human) inhibition. Q9UIF8. AlphaScreen BAZ2B-H3K14Ac peptide displacement. Potency, µM (titrated, usually from 114 µM), for the others: at the top dose activity change, negative = inhibition, usual class: inhibitors. 4.4% of 360,000 active. AID 504333; note: potency is the fitted concentration of half-maximal effect; % is set by controls: 0 for no effect and ±100 for the full control effect; nearly all actives have a fitted effect of over 60% in size
#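 Inhibition is scored as reduced AlphaScreen emission. The BAZ2B/b-H3(5-23)K14Ac complex (50 nM each) in PBS pH 7.4, 0.01% Tween-20 meets compound (up to 110 uM) for 30 min at RT before bead addition.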
# PLK1 PBD inh: inhibitors of human PLK1 polo-box domain binding; Plk1 PBD binding of FITC phosphopeptide, fluorescence polarization; 2.8% of 360,000 active; Potency, µM, without a hit: max response, negative = inhibition, most hits filed as inhibitors; P53350; AID 720504; note: potency is the fitted concentration of half-maximal effect; series mostly up to about 57 µM; % is set by controls: 0 for no effect and ±100 for the full control effect; nearly all actives have a fitted effect of over 65% in size
# HP1b binding inh: HP1-beta chromodomain-methylated histone interaction inhibition; P83916; AlphaScreen HP1-beta / biotin-H3K9me3 peptide binding; Potency, µM (doses to about 114 µM), without a hit: at the top dose activity change, negative = inhibition, hits mostly inhibitors; 0.56% of 390,000 active; note: potency is the fitted concentration of half-maximal effect; nearly all actives have a fitted effect of over 70% in size
#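 Compound inhibition of the preformed complex between 50 nM HP1-beta and 50 nM biotinylated H3K9me3 peptide was read by AlphaScreen. Buffer was PBS pH 7.4 with 0.01% Tween-20. Incubations ran 30 min at room temperature, with 10 ug/mL donor/acceptor beads.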
# ADP-Glo counter: ADP-Glo luciferase interference, PI5P4K counter-screen | shares compounds with PI5P4K alpha inh | ADP-Glo detection counter-screen, luciferase luminescence, no enzyme | Potency, µM (series often up to 76.9 µM), without a hit: at the top dose activity change, negative = inhibition, most hits filed as inhibitors | 1,100 tested, under 10 active
# * marks the source's active call; other numbers are inactive results; ? = inconclusive; · = no result given; [ ] = remark or other dose. Unless noted, calls come from the whole dose curve; as a rule, active = well fitted curve in the direction sought with a large enough effect; inconclusive = small, poorly fitted or top-dose-only effect, or another doubt; inactive = no such curve, though single readings can be large; an effect the other way counts as inactive or inconclusive.
SMILES,KAT2A inh,JMJD2A Tudor,PI5P4K alpha inh,BAZ2B block,PLK1 PBD inh,HP1b binding inh,ADP-Glo counter
COc1ccc(N2C(=O)C3CCCN3C2c2ccc(C)o2)cc1 (centres undefined),-5%,-1%,-1,-16%,0%,38%,·
Cc1ccc(CNC(=O)c2ccc(-n3cccc3)cc2)cc1,?,40µM*,-90*,25µM*,?,22µM*,4%
O=C(CCN1CCCCC1)c1ccc2c(c1)OCO2,-4%,0%,-2,-24%[57.1 µM],?,31%,·
COc1cc(NC(=O)Nc2nnc([C@@H]3C[C@H](O)[C@@H](CO)O3)s2)cc(OC)c1OC,·,·,-2,·,2%,·,·
NC(=O)c1c(NC(=O)c2ccccc2)sc2c1CCC2,-1%,-12%,-51*,?,?,68%,-2%
Cc1ccc(Cn2c(=O)n(-c3cccc(C(F)(F)F)c3)c(=O)c3c(C)c(C)sc32)c(C)c1,-6%,1%,·,2%,·,21%,·
C[C@@H]1C=C(C(=O)NCc2nc3ccccc3[nH]2)O[C@H](OCCCCO)C1,·,?,-27,·,-9%,14%,-3%
CC(C)Cc1c(O)nc(SCC(=O)N2CCCCCC2)[nH]c1=O,-2%,-14%,-50*,6%,1%,27%,0%
Cc1oc2ccc(OCc3ccccc3Cl)cc2c1C(=O)O,3%,-10%,-61*,1%,-8%,20%,-5%
COCCNC(=S)N/N=C(\C)c1ccc(O)cc1,-25%,-5%,-5,-13%,-10%,37%,·
Cc1ccc(-c2ccc(CN3C(C)C(=O)N(Cc4cn(Cc5ccco5)nn4)CCS3(=O)=O)cc2)c(C)c1 (centres undefined),·,·,-53*,·,-15%,·,-2%
Cc1cccn2c(=O)c(C=C(C#N)C#N)c(N3CCN(C)CC3)nc12,-5%,-21%,0,2%,-22%,19%,·
COC(=O)c1[nH]cnc1C(=O)c1ccccc1,-3%,-4%,-61*,8%,-1%,31%,2%
Cc1nc(NC(=O)c2ccccc2)sc1-c1cc(C(=O)N2CCOCC2)nn1Cc1ccccc1,·,·,-55*,·,-12%,·,-2%
O=S(=O)(Nc1ccc(Cl)cc1)c1ccc(N2CCOCC2)c(NC(=S)NCCN2CCOCC2)c1,-17%,79µM*,-83*,?,1.7µM*,?,-8%
O=S(=O)(O)c1cc(O)c2cc(Nc3ccccc3)ccc2c1,·,14µM*,-69*,·,19µM*,35µM*,-6%
Cc1ccc(NCC(=O)Nc2ccc(Br)cc2)cc1C,-15%,-15%,-3,?,-1%,37%,6%
Cc1ccn2c(=O)nc(SCC(=O)NCc3ccccc3Cl)nc2c1,-17%,-28%,-59*,-32%,-11%,4%,-4%
O=C(CCN1CCOCC1)c1ccccc1,0%,-8%,·,2%,?,37%,·
Cc1noc(C)c1CCC(=O)N1CCCC(CCC(=O)NCc2ccc(F)c(F)c2)C1 (centres undefined),-6%,100µM*,-61*,-24%,-13%,?,1%
CCn1cc(/C=C/C(=O)Nc2ccc(C)cc2Br)cn1,2%,-2%,-10,4%,-14%,42%,·
CCOC(=O)C1(C)CCCN(C(=O)c2ccccc2C(F)(F)F)C1 (centres undefined),·,·,-79*,·,-11%,·,-5%
CCCCCC(=O)N/N=C(\C)c1ccccn1,0%,-19%,19,-33%,1%,43%,·
COCCCNc1nc2c(-c3cccc(Br)c3)nnn2c2ccccc12,-11%,4%,·,12%,·,48%,·
Cc1cc2ccccc2nc1SCC(=O)NC1CCCC1,-7%,14µM*,-65*,4%,24µM*,-1%,6%

# Source: PubChem (National Center for Advancing Translational Sciences (NCATS))
